Assay results as given in PubChem BioAssay (NCI).
Where “and” joins values, the source holds several entries; their conditions need not be identical. Equal values may be shown once. This is part of a sample that, as a whole, favours compounds with a hit. Of some 83,000 tested, about 20% had one in any assay.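 96-well plates, one dose, 48 hours. Percent growth reported; active if below 10.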 Calls of active or inactive are those of the source.

system: MOLT-4 leukemia; experiment: NCI-60 one-dose screen, 48 h (100 = growth as untreated, 0 = no growth, -100 = all killed); conditions: 10 µM
Experimental: Growth inhibition of the MOLT-4 human tumor cell line is measured as a screen for anti-cancer activity. Cells are grown in 96 well plates and exposed to the test compound for 48 hours. Compounds are tested at a single concentration, which is 10^-5 M for most compounds. The reported endpoint is percent growth (GI% or GIPRCNT), where numbers from 0 - 100% represent growth inhibition, and numbers from -100% - 0 represent cell death. For example, a value of 40 represents 60% growth inhibition. A value of 0 means no net growth occurred over the course of the experiment. A value of -40 indicates 40% of cells at the beginning of the experiment died by the end of the experiment. A value of -100 means all cells are dead at the end of the experiment.
NCI-60 Human Tumor Cell Lines Screen was performed using the standard one-dose NCI protocol, which is described in more detail at https://dtp.cancer.gov/discovery_development/nci-60/default.htm.
Compounds with GIPRCNT values below 10 were considered active. Activity score was based on GIPRCNT using the following formula: […]
Score is 0 for GIPRCNT values of 100 or above, 50 for GIPRCNT values of 0, and 100 for GIPRCNT values of -100.

SMILES | growth
C/C=C/CC(C)C(O)[C@H](NC(=O)[C@@H]1CCCN1C(=O)C(C)(C)NC(=O)CCCCCCCCC)C(=O)N[C@@](C)(CC)C(=O)N[C@@H](CCC(N)=O)C(=O)N[C@H](CCC(N)=O)C(=O)NC(C)(C)C(=O)NC(C)(C)C(=O)N[C@@H](CCC(N)=O)C(=O)N[C@H](CC(C)C)C(=O)N[C@H](CO)CC(C)C (stereo not given in full) | 18.8% (inactive) and 54.7% (inactive)
NC1CCc2cc(O)c(O)cc2C1 (stereo not given) | 66% (inactive)
C/C=C/CC(C)C(O)[C@H](NC(=O)[C@@H]1CCCN1C(=O)C(C)(C)NC(=O)CCCCCCC)C(=O)N[C@@](C)(CC)C(=O)N[C@@H](CCC(N)=O)C(=O)N[C@H](CCC(N)=O)C(=O)NC(C)(C)C(=O)NC(C)(C)C(=O)N[C@@H](CCC(N)=O)C(=O)N[C@H](CC(C)C)C(=O)N[C@H](CO)CC(C)C (stereo not given in full) | 101% (inactive) and -32.4% (active)
COc1cccc2c1cc([N+](=O)[O-])c1c(C(=O)O)cc3c(c12)OCO3 | 99.6% (inactive)
CC(C)(O)/C=C/C(=O)[C@](C)(O)[C@H]1[C@H](O)C[C@@]2(C)[C@H]3CC=C4[C@@H](C[C@H](O)C(=O)C4(C)C)[C@]3(C)C(=O)C[C@]12C | 24.8% (inactive)
CC1=C2C(=C[C@@](C)(COS(C)(=O)=O)[C@@H]2O)C(=O)[C@](C)(O)C12CC2 | 10.4% (inactive)
CC(C)=CCc1c2c(c(O)c3c1O[C@]14C(=C[C@@H]5C[C@H]1C(C)(C)O[C@@]4(C/C=C(/C)C(=O)O)C5=O)C3=O)C=CC(C)(C)O2 | -15.6% (active)
CC1=C[C@H]2O[C@@H]3C[C@H]4OC(=O)/C=C\C=C\[C@H]([C@@H](C)O)OCC[C@@H](C)[C@H](O)C(=O)OC[C@@]2(CC1)[C@]4(C)[C@]31CO1 | -19.2% (active)
N#Cc1nc(-c2ccccc2)oc1N1CCC(S(=O)(=O)F)CC1 | 94.3% (inactive)
C[C@@H]1C[C@H]2C(=O)O[C@@H](C)C(NC(=O)[C@H](Cc3cc(F)cc(F)c3)NC(=O)Nc3ccc(OS(=O)(=O)F)cc3)C(=O)N3CCC[C@H]3C(=O)N3CCO[C@H](C)[C@H]3C(=O)N[C@@H](CO)C(=O)N2C1 (stereo not given in full) | 43.8% (inactive)
C[C@@H]1CCC/C=C/[C@H]2C[C@@H](O)C[C@@H]2[C@@H](O)/C=C/C(=O)O1 | 1.42% (active)
CCC(C)[C@H]1C(=O)O[C@H](C(C)C)C(=O)N(C)[C@@H](C(C)C)C(=O)O[C@H](C(C)C)C(=O)N(C)[C@@H](C(C)C)C(=O)O[C@H](C(C)C)C(=O)N1C (stereo not given in full) | -13% (active)
CC1=C(CN(O)C(N)=O)C2=C(C)C3(CC3)[C@@](C)(O)C(=O)C2=C1 | 104% (inactive)
CC(=O)O[C@@H]1C[C@H]2O[C@@H]3C=C(C)CC[C@]3(C)[C@]1(C)[C@]21CO1 | -9.55% (active)
Cc1ccc(CNc2nc3ccc(OC/C(=C/F)CN)cc3o2)cn1 | 99.8% (inactive)
O=C(CCCc1ccc(N(CCCl)CCCl)cc1)OCc1ccccc1 | 76.7% (inactive)
CC1=C[C@H]2O[C@@H]3C[C@H]4OC(=O)/C=C\C=C\[C@H]([C@@H](C)O)OCC/C(C)=C/C(=O)OC[C@@]2(CC1)[C@]4(C)[C@]31CO1 | -18.5% (active)
CC1=C2C(=C[C@@](C)(COC(=O)c3ccc(S(=O)(=O)F)cc3)[C@@H]2O)C(=O)[C@](C)(O)C12CC2 | 10.2% (inactive)
COc1cc2c(O[C@@H]3OC[C@H](OC(C)=O)[C@H](OC(C)=O)[C@H]3O)c3c(c(-c4ccc5c(c4)OCO5)c2cc1OC)C(=O)OC3 | 13.7% (inactive)
CC1=C2C(=C[C@@](C)(COC(=O)c3ccc(S(=O)(=O)F)cc3)[C@@H]2OC(=O)c2ccc(S(=O)(=O)F)cc2)C(=O)[C@](C)(O)C12CC2 | 23.4% (inactive)

SMILES | growth
COc1cc(OC)c(S(=O)(=O)N(CCCl)CCCl)cc1C(=O)/C=C/c1ccc(Cl)cc1 | 58.8% (inactive)
CC1=C(CN(O)C(N)=O)C2=C(C)C3(CC3)[C@](C)(O)C(=O)C2=C1 | 76.2% (inactive)
C/C=C/CC(C)C(O)[C@H](NC(=O)[C@@H]1CCCN1C(=O)C(C)(C)NC(=O)CCCCCCCCC)C(=O)N[C@@](C)(CC)C(=O)N[C@@H](CCC(N)=O)C(=O)N[C@H](CCC(N)=O)C(=O)NC(C)(C)C(=O)N[C@@](C)(CC)C(=O)N[C@@H](CCC(N)=O)C(=O)N[C@H](CC(C)C)C(=O)N[C@H](CO)CC(C)C (stereo not given in full) | 101% (inactive) and -14.5% (active)
CC(=O)O[C@@H]1[C@@H]2O[C@H]2[C@@](C)(O)C(=O)[C@@H](C)C/C=C/[C@H]2[C@@H]3O[C@]3(C)[C@@H](C)C3[C@H](Cc4ccccc4)NC(=O)[C@@]312 (stereo not given in full) | 67.9% (inactive)
CCCCCCCCCC(=O)N[C@@](C)(CC)C(=O)N1CCC[C@H]1C(=O)N[C@@H](CC(C)C)C(=O)N[C@@](C)(CC)C(=O)N[C@@H](CCC(N)=O)C(=O)N[C@H](CCC(N)=O)C(=O)NC(C)(C)C(=O)NC(C)(C)C(=O)N[C@@H](CCC(N)=O)C(=O)N[C@H](CC(C)C)C(=O)N[C@H](CO)CC(C)C | -50.5% (active) and -25.3% (active)
C=C1[C@@H](C)C2[C@H](Cc3ccccc3)NC(=O)[C@]23[C@H](OC(C)=O)/C=C/[C@@](C)(O)C(=O)[C@@H](C)C/C=C/[C@H]3[C@@H]1O (stereo not given in full) | 62.3% (inactive)
COc1cc2c(O[C@@H]3OC[C@H](O)[C@H](O)[C@H]3O)c3c(c(-c4ccc5c(c4)OCO5)c2cc1OC)C(=O)OC3 | 110% (inactive)
COC1[C@@H]2C[C@H]3C(C)(C)O[C@@](C/C=C(/C)C(=O)O)(C2=O)[C@]32Oc3c(CC=C(C)C)c4c(c(O)c3C(=O)[C@H]12)C=CC(C)(C)O4 (stereo not given in full) | -8.14% (active)
CC1=C2C(=C[C@@](C)(C=O)[C@@H]2O)C(=O)[C@](C)(O)C12CC2 | 16.5% (inactive)
CC1=C(CCC=NNC(N)=O)C2=C(C)C3(CC3)[C@@](C)(O)C(=O)C2=C1 | 47.2% (inactive)
CN1C(=O)[C@]23SSC1(C)C(=O)N2[C@H]1Nc2ccccc2C1([C@@]12c4ccccc4N[C@@H]1N1C(=O)C4(C)SS[C@]1(C(=O)N4C)[C@H]2O)[C@@H]3O (stereo not given in full) | -20.6% (active)
C/C=C\C(=O)O[C@@H]1CC2O[C@@H]3C=C(C)C(=O)C[C@]3(C)[C@]1(C)[C@]21CO1 | -26.4% (active)
COc1cc2c(cc1OC)[C@@H]1N(CC2)C(=O)c2ccccc2[C@@]1(C)C(=O)O | 108% (inactive)
CN(CCF)/N=N/c1nc[nH]c1C(N)=O | 18.7% (inactive)
COC(=O)[C@H]1[C@@H](O)[C@@]2(O)c3c(OC)cc(OC)cc3O[C@@]2(c2ccc(OC)cc2)[C@@H]1c1ccccc1 | 2.37% (active)
C/C=C/CC(C)C(O)[C@H](NC(=O)[C@@H]1CCCN1C(=O)C(C)(C)NC(=O)CCCCCCCCC)C(=O)NC(C)(C)C(=O)N[C@@H](CCC(N)=O)C(=O)N[C@H](CCC(N)=O)C(=O)NC(C)(C)C(=O)NC(C)(C)C(=O)N[C@@H](CCC(N)=O)C(=O)N[C@H](CC(C)C)C(=O)N[C@H](CO)CC(C)C (stereo not given in full) | -48.2% (active) and -23.8% (active)
CC1=C2C(=O)[C@](C)(CO)C=C2C(=O)[C@](C)(O)C12CC2 | 27.3% (inactive)
CC1=C[C@H]2O[C@@H]3C[C@@H](O)[C@](C)([C@@]2(C)CC1)[C@@]31CO1 | 9.97% (active)
N#Cc1c(-n2c(Br)c(Br)c3cc(Br)ccc32)[nH]c2c(Br)cc(Br)cc12 | 2.02% (active)
COc1cc(C)c(-c2ccc(OC)c(=O)cc2C)c(OC)c1OC | 12.3% (inactive) and 102% (inactive)
